Measurements as given in the supplement of paper PMC10849652.
Of roughly 8,800 targets only a part is listed; those with a hit were picked by preference. About 0.5% of all pairs of compound and target were hits. A number with no mark means an inactive call.

What was measured:
Test in all cases: log2 fold change, soluble protein after heating vs DMSO (PISA); higher = thermal stabilisation; K562 lysate, 10 uM; active = over 0.2 and 3.5 SD of the protein, either way, in both replicates (recomputed)
erlotinib = compound: C#Cc1cccc(Nc2ncnc3cc(OCCOC)c(OCCOC)cc23)c1 [erlotinib]
In short: (§1)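 Quantification was by TMTpro 16plex LC-MS/MS with equalised channel sums, applied to the supernatant after 21,000xg for 90 min. Samples were crude K562 extract at 1 mg/mL protein in PBS pH 7.4 with 1 mM MgCl2, treated with 10 μM compound for 30 min, heated for 3 min across 48°C-58°C, pooled and brought to 0.5% NP-40 at 4°C. Values are log-two fold changes in thermal stability relative to solvent controls, from duplicates.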

[1] = compound: C/C(=N\NC(=O)C1=CC(=CC=C1)S(=O)(=O)N2CCOCC2)/C3=C(C=CC(=C3)Cl)O
In short: as §1

[2] = compound: C1=CC(=CC=C1C2=NC3=C(N2)C=C(C=C3)C(=O)N)OC4=CC=C(C=C4)Cl
In short: as §1

[3] = compound: C1=CC2=C(C=CC(=C2)/C=C\3/C(=O)NC(=NCC4=CC=CS4)S3)N=C1
In short: as §1

[4] = compound: C1=CC2=NC=CN=C2C=C1/C=C/3\C(=O)NC(=O)S3
In short: as §1

[5] = compound: C1=CC=C(C=C1)C2=NC(=C(N2)C3=CC=NC=C3)C4=CC(=C(C=C4)Cl)O
In short: as §1

[6] = compound: C1=CC=C2C(=C1)C3=NNC4=CC=CC(=C43)C2=O
In short: as §1

[7] = compound: C1CCN(C1)C(=O)NC2=CC=CC(=C2)NC3=NC=C(C(=N3)NCCC4=CN=CN4)Br
In short: as §1

[8] = compound: C1CN(CCC1(CC2=CC=C(C=C2)Cl)N)C3=NC=NC4=C3C=CN4
In short: as §1

IRAK-1-4 Inhibitor I = compound: C1COCCN1CCN2C3=CC=CC=C3N=C2NC(=O)C4=CC(=CC=C4)[N+](=O)[O-] [IRAK-1-4 Inhibitor I]
In short: as §1

Chain of UniProt Q9UBB5 (Q9UBB5 whole entry, looked up): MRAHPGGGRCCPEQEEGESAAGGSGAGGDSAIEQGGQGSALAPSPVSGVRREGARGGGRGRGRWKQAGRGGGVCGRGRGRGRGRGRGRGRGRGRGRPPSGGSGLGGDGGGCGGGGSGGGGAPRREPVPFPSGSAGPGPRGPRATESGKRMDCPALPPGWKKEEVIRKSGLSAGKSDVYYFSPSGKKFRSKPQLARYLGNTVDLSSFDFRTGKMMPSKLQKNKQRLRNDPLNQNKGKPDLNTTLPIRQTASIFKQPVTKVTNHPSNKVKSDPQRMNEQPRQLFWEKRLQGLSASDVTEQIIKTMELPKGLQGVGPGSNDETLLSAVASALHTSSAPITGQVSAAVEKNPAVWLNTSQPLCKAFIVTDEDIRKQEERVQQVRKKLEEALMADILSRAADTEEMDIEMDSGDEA
Chain of UniProt Q9NSK0 (Q9NSK0 whole entry, looked up): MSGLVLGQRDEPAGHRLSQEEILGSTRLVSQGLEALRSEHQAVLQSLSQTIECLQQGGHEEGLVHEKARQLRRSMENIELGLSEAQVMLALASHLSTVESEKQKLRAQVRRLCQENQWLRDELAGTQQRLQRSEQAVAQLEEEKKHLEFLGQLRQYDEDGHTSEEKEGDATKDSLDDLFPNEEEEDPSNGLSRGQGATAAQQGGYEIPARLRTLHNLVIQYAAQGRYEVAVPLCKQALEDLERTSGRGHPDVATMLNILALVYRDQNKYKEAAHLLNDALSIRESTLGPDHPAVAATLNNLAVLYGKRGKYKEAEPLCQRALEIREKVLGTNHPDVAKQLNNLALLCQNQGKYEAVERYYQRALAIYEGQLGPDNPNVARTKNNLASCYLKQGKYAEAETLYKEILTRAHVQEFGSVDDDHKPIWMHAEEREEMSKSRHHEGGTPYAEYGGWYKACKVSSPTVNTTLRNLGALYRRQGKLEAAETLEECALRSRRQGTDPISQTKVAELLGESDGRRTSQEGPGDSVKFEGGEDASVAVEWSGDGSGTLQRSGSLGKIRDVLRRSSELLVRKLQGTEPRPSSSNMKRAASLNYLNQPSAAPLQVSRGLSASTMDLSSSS
Chain of UniProt O95202 (O95202 whole entry, looked up): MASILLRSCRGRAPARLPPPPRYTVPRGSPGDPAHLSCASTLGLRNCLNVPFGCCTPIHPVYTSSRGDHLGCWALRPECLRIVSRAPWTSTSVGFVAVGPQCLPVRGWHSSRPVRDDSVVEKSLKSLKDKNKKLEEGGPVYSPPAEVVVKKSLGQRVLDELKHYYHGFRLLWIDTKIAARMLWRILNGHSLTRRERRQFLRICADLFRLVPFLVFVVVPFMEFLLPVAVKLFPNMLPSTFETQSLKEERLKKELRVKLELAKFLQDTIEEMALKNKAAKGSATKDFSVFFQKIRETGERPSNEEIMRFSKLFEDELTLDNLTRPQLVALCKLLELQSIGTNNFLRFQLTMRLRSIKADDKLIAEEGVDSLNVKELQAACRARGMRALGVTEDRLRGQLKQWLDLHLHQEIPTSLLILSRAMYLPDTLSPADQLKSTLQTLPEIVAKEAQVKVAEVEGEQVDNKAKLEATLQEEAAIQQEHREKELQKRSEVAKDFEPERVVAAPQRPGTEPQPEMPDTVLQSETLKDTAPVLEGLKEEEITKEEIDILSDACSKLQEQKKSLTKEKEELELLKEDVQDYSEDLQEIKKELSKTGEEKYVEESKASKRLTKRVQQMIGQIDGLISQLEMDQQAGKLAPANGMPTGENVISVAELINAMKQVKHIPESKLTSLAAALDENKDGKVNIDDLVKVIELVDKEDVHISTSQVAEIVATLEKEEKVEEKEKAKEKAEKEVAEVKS
Chain of UniProt Q9P2J5 (Q9P2J5 whole entry, looked up): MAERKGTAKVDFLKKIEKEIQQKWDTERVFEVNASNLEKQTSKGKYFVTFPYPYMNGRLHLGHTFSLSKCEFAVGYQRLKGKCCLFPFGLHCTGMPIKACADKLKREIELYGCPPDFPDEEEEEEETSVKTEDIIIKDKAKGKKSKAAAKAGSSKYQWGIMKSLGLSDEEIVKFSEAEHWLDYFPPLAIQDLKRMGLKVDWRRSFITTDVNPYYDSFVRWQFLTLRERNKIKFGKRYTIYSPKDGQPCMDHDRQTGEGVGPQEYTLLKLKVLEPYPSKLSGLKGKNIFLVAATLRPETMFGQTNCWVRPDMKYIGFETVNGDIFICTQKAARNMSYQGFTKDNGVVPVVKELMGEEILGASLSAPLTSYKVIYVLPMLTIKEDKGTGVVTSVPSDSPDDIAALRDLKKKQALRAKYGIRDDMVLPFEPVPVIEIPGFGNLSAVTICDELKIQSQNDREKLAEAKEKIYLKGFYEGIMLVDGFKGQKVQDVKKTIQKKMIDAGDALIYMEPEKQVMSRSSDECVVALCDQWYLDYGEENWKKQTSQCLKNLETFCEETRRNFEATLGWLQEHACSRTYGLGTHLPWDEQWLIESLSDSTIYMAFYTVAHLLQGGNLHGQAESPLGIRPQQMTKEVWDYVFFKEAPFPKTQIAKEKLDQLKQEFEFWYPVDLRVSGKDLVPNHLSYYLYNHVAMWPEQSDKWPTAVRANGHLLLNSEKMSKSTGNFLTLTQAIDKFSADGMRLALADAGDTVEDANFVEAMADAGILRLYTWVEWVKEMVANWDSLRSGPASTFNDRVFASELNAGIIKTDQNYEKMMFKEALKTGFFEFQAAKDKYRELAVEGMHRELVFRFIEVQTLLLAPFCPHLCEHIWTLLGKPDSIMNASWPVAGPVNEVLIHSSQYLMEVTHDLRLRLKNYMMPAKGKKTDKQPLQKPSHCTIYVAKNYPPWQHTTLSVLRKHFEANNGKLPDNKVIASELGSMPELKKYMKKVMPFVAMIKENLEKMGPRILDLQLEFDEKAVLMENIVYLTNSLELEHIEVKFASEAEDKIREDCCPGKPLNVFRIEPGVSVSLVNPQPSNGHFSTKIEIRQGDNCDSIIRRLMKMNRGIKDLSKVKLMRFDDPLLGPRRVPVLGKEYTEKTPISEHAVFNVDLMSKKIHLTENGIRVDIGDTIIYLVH
Chain of UniProt Q9Y6X9 (Q9Y6X9 whole entry, looked up): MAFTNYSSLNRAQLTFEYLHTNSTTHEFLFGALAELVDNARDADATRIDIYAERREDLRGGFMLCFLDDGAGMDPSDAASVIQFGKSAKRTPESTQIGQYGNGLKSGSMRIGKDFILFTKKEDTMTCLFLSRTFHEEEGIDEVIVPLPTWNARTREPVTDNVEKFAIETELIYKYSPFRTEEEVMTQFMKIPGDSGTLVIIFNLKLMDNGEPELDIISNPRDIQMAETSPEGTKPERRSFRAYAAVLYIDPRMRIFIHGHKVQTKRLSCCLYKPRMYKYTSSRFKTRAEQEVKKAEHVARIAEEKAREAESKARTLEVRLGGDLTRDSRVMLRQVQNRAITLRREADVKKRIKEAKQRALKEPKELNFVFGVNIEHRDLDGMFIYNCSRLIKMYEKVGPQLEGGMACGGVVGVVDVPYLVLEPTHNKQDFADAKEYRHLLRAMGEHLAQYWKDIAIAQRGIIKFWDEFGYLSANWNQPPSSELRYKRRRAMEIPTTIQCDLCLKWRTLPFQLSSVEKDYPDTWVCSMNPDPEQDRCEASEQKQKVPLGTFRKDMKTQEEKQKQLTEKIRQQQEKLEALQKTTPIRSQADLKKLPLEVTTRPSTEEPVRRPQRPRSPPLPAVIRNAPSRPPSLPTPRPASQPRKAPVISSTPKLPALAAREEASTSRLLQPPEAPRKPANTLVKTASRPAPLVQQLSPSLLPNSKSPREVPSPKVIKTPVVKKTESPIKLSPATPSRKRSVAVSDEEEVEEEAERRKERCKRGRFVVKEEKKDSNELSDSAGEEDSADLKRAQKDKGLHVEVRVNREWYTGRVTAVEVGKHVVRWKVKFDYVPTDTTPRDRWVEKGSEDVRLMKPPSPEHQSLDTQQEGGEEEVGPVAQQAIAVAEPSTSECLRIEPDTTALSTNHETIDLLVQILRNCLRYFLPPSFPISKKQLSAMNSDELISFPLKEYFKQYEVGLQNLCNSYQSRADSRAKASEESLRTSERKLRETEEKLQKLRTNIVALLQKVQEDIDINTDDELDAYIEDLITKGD
Chain of UniProt Q14693 (Q14693 whole entry, looked up): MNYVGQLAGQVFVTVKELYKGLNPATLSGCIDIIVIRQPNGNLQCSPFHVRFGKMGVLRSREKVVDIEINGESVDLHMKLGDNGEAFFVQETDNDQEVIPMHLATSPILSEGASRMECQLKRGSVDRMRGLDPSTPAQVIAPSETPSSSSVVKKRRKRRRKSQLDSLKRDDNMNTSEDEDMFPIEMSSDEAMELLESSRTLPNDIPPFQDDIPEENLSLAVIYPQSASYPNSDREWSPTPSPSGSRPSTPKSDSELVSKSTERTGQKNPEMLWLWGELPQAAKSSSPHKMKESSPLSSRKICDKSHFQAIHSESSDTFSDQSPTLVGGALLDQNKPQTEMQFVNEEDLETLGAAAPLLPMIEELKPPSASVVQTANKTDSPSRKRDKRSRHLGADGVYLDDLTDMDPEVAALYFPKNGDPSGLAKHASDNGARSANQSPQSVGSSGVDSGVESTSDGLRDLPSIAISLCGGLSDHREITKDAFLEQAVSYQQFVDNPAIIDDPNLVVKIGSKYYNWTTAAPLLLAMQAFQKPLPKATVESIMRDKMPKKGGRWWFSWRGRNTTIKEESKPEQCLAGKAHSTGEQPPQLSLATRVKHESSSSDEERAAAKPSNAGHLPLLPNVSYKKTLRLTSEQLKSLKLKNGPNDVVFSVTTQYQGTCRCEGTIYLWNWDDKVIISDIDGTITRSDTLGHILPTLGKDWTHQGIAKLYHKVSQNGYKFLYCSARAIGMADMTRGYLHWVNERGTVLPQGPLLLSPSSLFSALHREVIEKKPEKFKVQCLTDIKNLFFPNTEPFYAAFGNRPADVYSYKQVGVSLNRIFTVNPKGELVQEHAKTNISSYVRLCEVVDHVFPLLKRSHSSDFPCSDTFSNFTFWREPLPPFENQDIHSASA
Chain of UniProt P10620 (P10620 whole entry, looked up): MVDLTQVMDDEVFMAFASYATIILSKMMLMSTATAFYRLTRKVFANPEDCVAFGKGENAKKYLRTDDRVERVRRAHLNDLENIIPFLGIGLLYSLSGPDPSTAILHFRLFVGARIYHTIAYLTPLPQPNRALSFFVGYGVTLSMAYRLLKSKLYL

Target	log2 fold change (erlotinib)	log2 fold change [1]	log2 fold change [2]	log2 fold change [3]	log2 fold change [4]	log2 fold change [5]	log2 fold change [6]	log2 fold change [7]	log2 fold change [8]	log2 fold change (IRAK-1-4 Inhibitor I)
METTL2A (UniProt Q96IZ6)	0.023	-0.009	-0.026	0.037	0	-0.018	-0.026	0.002	0.166	0.042
MBD2 (UniProt Q9UBB5)	0.013	-0.933	-0.003	0.05	-0.016	0.094	0.023	-0.069	-0.011	0.016
MICB, A0A140T979	0.022	0.086	-0.029	-0.07	-0.168	0.034	0.046	-0.021	0.275	0.023
MORC2 (UniProt Q9Y6X9)	0.039	-0.05	-0.002	0.015	-0.016	-0.001	-0.033	0.006	-0.023	0.034
MBOAT2 (UniProt Q6ZWT7)	-0.003	0.014	-0.111	-0.022	-0.036	-0.007	-0.076	-0.148	-0.011	-0.065
MAP4 isoform 5 (UniProt P27816)	-0.086	0.041	-0.251	-0.495 (active)	-0.035	-0.019	0.121	-0.05	0.026	0.112
MITD1 (UniProt Q8WV92)	-0.016	0.025	-0.019	0.021	0.014	-0.072	-0.016	-0.047	-0.02	-0.033
KMT2A isoform 3 (UniProt Q03164)	-0.022	0.351	0.041	-0.047	-0.014	-0.069	-0.004	0.005	-0.06	0.07
LSM8 (UniProt O95777)	-0.034	0.003	-0.003	0.027	0.423 (active)	-0.026	0.066	-0.008	-0.021	0.028
LPIN1 isoform 7 (UniProt Q14693)	0.047	-0.046	0.027	0.003	0.003	0.011	-0.006	0.038	0.132	0.034
MAP4K2 (UniProt Q12851)	0.001	-0.202	-0.082	-0.195	0.05	-0.057	0.355	0.288	-0.205	-0.046
MRPL28 (UniProt Q13084)	-0.112	-0.085	0.027	0.011	-0.074	0.017	0.024	0.042	-0.031	-0.03
LDAH isoform 2 (UniProt Q9H6V9)	-0.017	-0.015	-0.057	-0.023	0.005	-0.01	-0.021	-0.032	0	0.029
LRCH3 (UniProt Q96II8)	0.043	0.047	0.021	-0.013	0.001	0	-0.053	-0.102	-0.014	0.028
L3HYPDH (UniProt Q96EM0)	-0.004	0.057	0.028	-0.027	0.033	-0.03	-0.048	0	0.038	0.029
KIF21A isoform 5 (UniProt Q7Z4S6)	-0.025	0.022	-0.002	0.01	-0.013	-0.016	-0.034	-0.009	0.01	-0.002
KIF2A isoform 4 (UniProt O00139)	-0.008	0.02	-0.014	-0.007	-0.037	0.001	-0.022	-0.02	-0.041	-0.026
METTL7A (UniProt Q9H8H3)	0.029	0.043	0.183	0.008	-0.041	0.048	-0.016	0.385 (active)	0.06	0.036
MMS19 isoform 8 (UniProt Q96T76)	0.026	-0.019	-0.016	-0.02	-0.009	0.011	-0.099	0.01	0.034	0.004
KIF15 (UniProt Q9NS87)	0.004	0.025	-0.01	0.011	-0.019	0.048	-0.054	-0.04	-0.019	-0.012
LARS (UniProt Q9P2J5)	0.021	0.05	-0.024	0.024	0.013	0.016	-0.026	-0.012	-0.002	-0.032
MAP2K7 isoform 4 (UniProt O14733)	-0.042	-0.034	0.037	0.091	0.241	0.044	0.586 (active)	-0.106	0.078	-0.123
MARK3 (UniProt P27448)	0.089	-0.074	-0.007	0.07	-0.051	0.016	-0.218	-0.213	-0.023	-0.035
KLC4 isoform 3 (UniProt Q9NSK0)	0	-0.017	0.05	0	0	0.018	-0.029	-0.056	0.007	-0.021
LLGL1 (UniProt Q15334)	0.036	-0.06	0.021	0.02	0.007	0.001	-0.112	-0.08	0.018	-0.136
MGST1 (UniProt P10620)	-0.041	-0.068	0.016	-0.051	0.024	-0.031	-0.036	-0.07	0.089	0.067
MAPKAPK3 (UniProt Q16644)	-0.007	-0.088	0.042	0.022	-0.014	-0.01	-0.034	0.045	-0.052	-0.035
LETM1 (UniProt O95202)	-0.012	0.061	-0.157	0.012	0.014	0.01	0.044	-0.006	0.02	-0.013
KLC2 (UniProt Q9H0B6)	-0.008	0.065	0.07	0.008	-0.056	0.004	-0.061	-0.048	-0.056	-0.009
MED8 isoform 2 (UniProt Q96G25)	0.017	0.007	-0.001	0.021	0.027	0.008	0	0.014	0.088	-0.005
